From the supplement of paper PMC5407854, “Inhibitor of ppGalNAc-T3-mediated O-glycosylation blocks cancer cell invasiveness and lowers FGF23 levels” (eLife, 2017)
In all, about 1,700 compounds were measured (“T3 sensor activation Q score (MG/GFP ratio z-score vs DMSO controls)”: median about 0.25, highest 2% from about 1.9 on). The entries come from a sample that favours the highest values as a whole.

Each compound was assayed on ppGalNAc-T3 sensor (assay: T3 sensor activation Q score (MG/GFP ratio z-score vs DMSO controls) (SD units); higher = more sensor activation (inhibition of ppGalNAc-T3 glycosylation)). Conditions: HEK293 sensor cells; 10 µM; 6 h.
Description: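 Cells were treated with compound at 10 uM for 6 h, then MG/GFP ratio was read by flow cytometry (10,000 cells per well, duplicate wells). Q = (R - R_neg)/SD_neg relative to DMSO vehicle controls; the signal rises when the glycosyltransferase is inhibited.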

Row | SMILES | T3 sensor activation Q score
1 | Cc1cc(C)n2c(C)nnc2c1 | 1.85
2 | O=C(C(Cl)Cl)N1CC2CCC(CC2)C1 | 1.4
3 | O=C1OC(CN(Cc2ccccc2)Cc2ccccc2)CN1/N=C/c1ccc([N+](=O)[O-])o1 (stereo not given) | -0.6
4 | c1cc(CN2CCCNCCNCCCNCC2)ccc1CN1CCCNCCNCCCNCC1 | -0.5
5 | CCOC(=O)Nc1csnn1 | -0.7
6 | NC(N)=Nc1ccc(N=C(N)N)cc1 | 0.3
7 | CCCNC(=O)c1ccccc1C(=O)NC1(C(=O)NCCC)CCCC1 | -0.35
8 | c1ccc2c(c1)[nH]c1c3ccccc3sc21 | -0.95
9 | Cc1nnc2nc(N)[nH]n2c1=O | -1.2
10 | CC(C)CC(NC(=O)OCc1ccccc1)C(=O)NC(Cc1c[nH]c2ccccc12)C(=O)O (stereo not given) | -0.85
11 | OC(COc1ccc(Cl)cc1)CN1CCN(c2cccc(Cl)c2)CC1 (stereo not given) | -0.65
12 | C=CCNC(=S)NCC | 1.9
13 | O=C(CC1C=Cc2ccccc2N1C(=O)c1ccccc1)c1ccccc1 (stereo not given) | -1.4
14 | CC1(c2ccccc2)O[C@@H]2C[C@H]3[C@@H]4CCC5=CC(=O)C=C[C@]5(C)[C@@]4(F)[C@@H](O)C[C@]3(C)[C@]2(C(=O)CO)O1 (stereo not given in full) | 3.35
15 | O=c1cc(-c2ccccc2)nc2cc(-c3ccco3)[nH]n12 | 0.35
16 | Cn1nc(SCc2ccccc2)c(=O)n(C(c2ccccc2)c2ccccc2)c1=O | -0.65
17 | O=C(Nc1cccc2ccccc12)c1ccccc1 | -0.45
18 | N[C@H](C(=O)O)[C@H]1ON=C(Cl)[C@H]1O | -0.15
19 | Cc1ccc(CC#N)c(-c2c(CC#N)ccc(C)c2C)c1C | -0.85
20 | CCCN(CCC)CC(=O)N1CC(=O)Nc2ccccc21 | 0.55
21 | O=c1cc(-c2ccccc2)oc2ccc(O)cc12 | 0.15
22 | O=S1(=O)CSCS(=O)(=O)C1 | -0.85
23 | Nc1nc(N)c2cc(Sc3ccc4ccccc4c3)ccc2n1 | 1.15
24 | NC(=O)c1cc(C(N)=O)nc(Cl)n1 | -0.8
25 | CCC(C)NC(=O)c1cccc(C)c1 (stereo not given) | 1.35

Row | SMILES | T3 sensor activation Q score
26 | Cc1cnc(SCc2ccc(Cl)cc2Cl)[nH]c1=O | -0.3
27 | CCOC(=O)C1(C#N)C(=O)CSC1=Nc1ccccc1Cl (stereo not given) | -1.05
28 | COc1cc(Nc2c(C#N)cnc3cc(OCCCN4CCN(C)CC4)c(OC)cc23)c(Cl)cc1Cl | 1
29 | N=C(N)n1c(N)nc2ccccc2c1=O | -0.55
30 | Cc1ccc(NC(=O)Nc2ccccc2C(N)=O)cc1 | -0.95
31 | CN(CCC#N)c1ccc(/C=C(\C#N)c2cccc(C(F)(F)F)c2)cc1 | -0.05
32 | Cc1cc(C)c(C#N)c(Sc2nc(C)c([N+](=O)[O-])c(C)c2C#N)n1 | -0.15
33 | CC(=O)CC[N+](C)(C)C | 0.75
34 | O=c1[nH]cnc2c1ncn2Cc1ccc([N+](=O)[O-])cc1 | 0.15
35 | CCOc1ccc(NC(=O)C2CCCN(C)C2)cc1 (stereo not given) | 0.6
36 | Oc1ccc(Nc2ccnc3cc(Cl)ccc23)cc1 | 1.1
37 | C=CCNC(=S)NCC=C | 0.35
38 | CC1(C)CC(Nc2ccc(Nc3ccccc3)cc2)CC(C)(C)N1 | 1.85
39 | S=c1[nH]cc2cnccn12 | -1.4
40 | C#Cc1cccc(Nc2ncnc3cc(OCCOC)c(OCCOC)cc23)c1 | 2.15
41 | CCOC(=O)/C(C#N)=C1\SS/C(=C(/C#N)C(=O)OCC)S1 | 0.55
42 | Cc1cc(=O)c2c(=O)[nH][nH]c2[nH]1 | -1.35
43 | Cn1c(CO)cnc1-c1ccccc1 | 0.3
44 | C#Cc1cccc(NC(=O)c2ccc(Cl)cc2Cl)c1 | -0.65
45 | CC(=O)NC1(C(=O)O)CCCC1 | -1.1
46 | Nc1c(Cl)cc(S(N)(=O)=O)cc1S(N)(=O)=O | 1.1
47 | CCOc1ccc(NC(=S)NC(=O)c2ccco2)cc1 | -1.05
48 | O=C(C(=O)c1cccnc1)c1cccnc1 | 1.75
49 | Cn1c(=O)c2c(nc(N3CCCCC3)n2C)n(C)c1=O | -0.65
50 | Cc1c(NC(=O)Nc2c(Cl)cccc2Cl)c(=O)n(-c2ccccc2)n1C | 0.1

Row | SMILES | T3 sensor activation Q score
51 | CCOC(=O)c1cc[nH]c1CC(=O)NC | 0.6
52 | CCCSc1ncnc2[nH]ncc12 | 1.45
53 | Nc1ccc(NC(=O)c2ccc(C(=O)Nc3ccc(N)cc3)cc2)cc1 | 1.05
54 | Clc1cc2c(nn1)Nc1ccccc1S2 | 0.2
55 | Oc1ccccc1Nc1ccccn1 | 1.75
56 | Cn1c(=O)c2c(nc(Cc3ccccc3)n2C)n(C)c1=O | 1.9
57 | CCOC(=O)Nc1c(Cl)n(C)c(=O)n(C)c1=O | 1.75
58 | N#CC1=C2CCCCC2(O)NC1=O (stereo not given) | -0.45
59 | COc1cc2c(c(OC)c1O)C(=O)CO2 | 1.55
60 | Cc1c(CCO)c(=O)n2n1CCCC2 | -0.55
61 | CC(=O)CC(=O)Nc1ccc2ccccc2c1 | 1.25
62 | O=C(Nc1ccc(O)c(C(=O)O)c1)Oc1ccccc1 | 0.9
63 | Cn1c(=O)c2c(nc(Oc3ccccc3)n2C)n(C)c1=O | 0.7
64 | Cc1ccc(C(=O)Nc2ccc(CN3CCN(C)CC3)c(C(F)(F)F)c2)cc1C#Cc1cnc2cccnn12 | 1.9
65 | CC1=C2C3OC(=O)C(C)C3CCC2(C)C=C(Cl)C1=O (stereo not given) | 1.1
66 | CC(C)=CCC/C(C)=C\C(N)=O | 0.2
67 | Cn1c(N)c(C(=O)/C=C/c2ccccc2)c(=O)[nH]c1=O | 1.7
68 | Cc1cnc2cc(Cl)ccc2c1SCC(=O)O | 0.5
69 | Cc1nnc2nc(-c3ccccc3)nc(-c3ccccc3)n12 | -1.75
70 | O=C1OCC/C1=C\NCCCCCCCCN/C=C1\CCOC1=O | 1.2
71 | CCOC(=O)Cc1csc2nc(-c3ccccc3)nn12 | 0.25
72 | CCc1ccc(CCN2C(=O)c3ccccc3C2=O)nc1 | 0.1
73 | O=[N+]([O-])C1C(c2ccccc2)C12c1ccccc1-c1ccccc12 (stereo not given) | 3.55
74 | CCN(CC)Cc1cc2[nH]c3c4ccc(Cl)cc4ncc3c2cc1OC | 1.9
75 | Cc1nc2ccccc2nc1NS(=O)(=O)c1ccc(N)cc1 | -0.1

Row | SMILES | T3 sensor activation Q score
76 | O=C(Nc1ccc(Nc2ccncc2)cc1)c1ccc(Nc2ccnc3ccc([N+](=O)[O-])cc23)cc1 | 9.85
77 | CN(C)c1ccc(N=Nc2ccccn2)cc1 | -0.95
78 | CN(C)S(=O)(=O)Nc1cccc(Br)c1 | 1.8
79 | Cc1ccc(NC(=O)Nc2cccnc2)cc1NC(=O)Nc1cccnc1 | 0.95
80 | O=C(O)c1cccc2c1C(=O)c1cccc3snc-2c13 | -0.15
81 | Cc1ccc(NC(=O)c2ccc(CN3CCN(C)CC3)cc2)cc1Nc1nccc(-c2cccnc2)n1 | -1.55
82 | OCC1(CO)CC2(C1)CC(CO)(CO)C2 | -1.15
83 | CCOC(=O)c1c(O)cc(C)[nH]c1=O | -0.85
84 | CCOC(=O)Nc1c2ccccc2nc2ccccc12 | -1.8
85 | COc1cc(Cl)c(CC(=O)c2c[nH]c3ccccc23)cc1OC | 1.05
86 | CN=C1C=C/C(=N/N=c2/ccn(O)cc2C)C=C1C | 0.15
87 | CCOC(=O)c1cc2c(OC)c(OC)ccc2c2[nH]cc(C#N)c(=O)c12 | 0.7
88 | COC(=O)c1c[n+]([O-])ccc1OC | -0.5
89 | Nc1ncnc2c([C@@H]3O[C@H](CO)[C@@H](O)[C@H]3O)c[nH]c12 | 0.15
90 | Cc1c(-c2ccccc2)n(O)[n+]([O-])c1-c1ccccc1 | 0.7
91 | CCOC(=O)Nc1cc2c(c(N)n1)N=C(c1ccccc1)CN2 | 4
92 | OCc1nc2nc(Cl)c(Cl)nc2[nH]1 | -1.15
93 | NC1(N2SC(S)=C3CCCC=C32)CCCCC1 | 0.75
94 | CC1(C)N=C(N)NC(=NCCCOc2ccc([N+](=O)[O-])cc2)N1 | 0.35
95 | Nc1ccc2c(c1)Cc1cc(Cl)c(Cl)cc1-2 | -0.65
96 | Cc1nc(C(N)=O)nc2ccccc12 | 0.2
97 | CN(C)c1ccc(/C=C2/C=C(c3ccc4c(c3)CCCC4)OC2=O)cc1 | 0.9
98 | Cc1cc(NC(=O)NC(=O)c2ccccc2NC(=O)C(C)N)ccc1Oc1ncc(Br)cn1 (stereo not given) | 4.35
99 | O=C(COc1ccc([N+](=O)[O-])cc1Cl)N1CCOCC1 | 1.85
100 | CNNCc1ccc(C(=O)NC(C)C)cc1 | 1.85

Row | SMILES | T3 sensor activation Q score
101 | O=C1c2ccccc2NC(c2cc(Cl)cc(Cl)c2O)N1CCc1ccccn1 (stereo not given) | 0.55
102 | NC(=O)Nc1ccc(Nc2ccccc2)cc1 | 0.7
103 | CN1C(=C=Cc2cc(I)c(O)c(I)c2)C(C)(C)c2ccccc21 | 1.9
104 | COc1ccc(NC(=O)CC(C)=O)c(OC)c1 | -0.1
105 | c1ccc(N=NN2CCOCC2)cc1 | -0.75
106 | c1ccc(Nc2cccc3c(Nc4ccccc4)cccc23)cc1 | -0.45
107 | CC1(C)OC2C(CO)OC(n3cnc4c(=S)nc[nH]c43)C2O1 (stereo not given) | 0.4
108 | COc1ccc(OC)c(NC(=O)c2cc3oc4ccccc4c3cc2O)c1 | -1.55
109 | CC(C)(C)NC(=O)c1ccc(C(=O)NC(C)(C)C)cc1 | -0.4
110 | OCc1ncccc1O | -0.75
111 | COC(=O)c1cc2c(n1S(=O)(=O)c1ccc(C)cc1)C(=O)C(=O)c1[nH]cc(C(=O)OCc3ccccc3)c1-2 | 0.25
112 | CCOC(=O)N1CCN(Cc2c(O)ccc3ccccc23)CC1 | -0.95
113 | CCCNC(=O)c1ccc(S(N)(=O)=O)cc1 | 0.65
114 | Cn1cnc2ncnn2c1=S | -1.2
115 | CC(C)NC(=O)c1ccc(C(C)C)cc1 | -0.3
116 | NC(N)=NCCCS(=O)(=O)Nc1ccc(Nc2c3ccccc3nc3cc([N+](=O)[O-])ccc23)cc1 | -0.75
117 | Cc1ccncc1C(N)=O | 1.9
118 | N#CC1C=Cc2c(ccc3ccccc23)N1C(=O)c1ccccc1 (stereo not given) | 2.65
119 | O=C(c1ccccc1)C1C(c2ccccc2)C1[N+](=O)[O-] (stereo not given) | 1.7
120 | COC1=C[C@@H](C)[C@@H]2C[C@H]3OC(O)C[C@H]4C(C)=C(OC)C(=O)[C@H]([C@@]2(C)C1=O)[C@@]34C (stereo not given in full) | 0.4
121 | NCCN1CCNCC1 | 1.85
122 | CC(=NO)C1CC(CC(=O)O)C1(C)C (stereo not given) | -0.55
123 | C=CCNC(=S)N1CCN(c2ccccc2Cl)CC1 | -0.25
124 | Cc1ccc(S(=O)(=O)N2CC=C(N)N2)cc1 | -0.2
125 | CC(C)(C)c1ccc(C(=O)N2CCOC23CCCCC3)cc1 | 1.85
